In the supplement of paper PMC6555819:

Assays:
Assay in all cases: PBM binding z-score (relative to random genomic background probes); higher = stronger binding; sequences stand for … in GC…GCGATTGACAGCGTAGAATGAAGG
[1] = system: RARb homodimer (NR concentration 270 nM)
Summary of the method: (§1)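 Antibodies against each partner of ligand-free nuclear receptor dimers (one per run) detected binding on custom Agilent 4×180K protein-binding microarrays after 1 h incubation. The double-stranded probes had 34-nt variable regions carrying direct-repeat seeds, single-nucleotide variants, half-site ablations and random human genomic background sequences. Binding z-scores, from regression-normalized fluorescence, use the random background probes as reference.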

[2] = system: RARg:RXRa (NR concentration 270 nM, RXRa partner concentration 90 nM)
Summary of the method: as §1

[3] = system: RARg homodimer (NR concentration 270 nM)
Summary of the method: as §1

[4] = system: RXRa DBDmut IVT, anti-RXR (DBD mutation: RXRa K156A/R161A, NR concentration 90 nM)
Summary of the method: as §1

[5] = system: RXRa homodimer (NR concentration 180 nM)
Summary of the method: as §1

[6] = system: THRa:RXRa (NR concentration 90 nM, RXRa partner concentration 90 nM)
Summary of the method: as §1

[7] = system: THRa homodimer (NR concentration 90 nM)
Summary of the method: as §1

[8] = system: VDR homodimer (NR concentration 270 nM)
Summary of the method: as §1

Sequence | PBM binding z-score [1] | PBM binding z-score [2] | PBM binding z-score [3] | PBM binding z-score [4] | PBM binding z-score [5] | PBM binding z-score [6] | PBM binding z-score [7] | PBM binding z-score [8]
TCAGACAGGTTAAGGTAACTCAGGTACGCAGTCG | 1.33 | 1.22 | 1.08 | 1.43 | 1.57 | 3.11 | 2.5 | 0.557
ATAACGAGGGCAATGAGTTGATAGCACGGGTGGC | 0.877 | 1.46 | 1.73 | 1.84 | 1.07 | 0.969 | -0.389 | 3.01
CCTACTGGGCCATTCGGAGGTCATTGATCATATG | 3.37 | 3.59 | 2.55 | 0.347 | 2.38 | 2.83 | 1.58 | 3.03
ATCGCTAGGTAAAGTTCAGTGAAAGATCGATAGA | 2.03 | 1.75 | 1.86 | 0.79 | 1.03 | 0.617 | -0.888 | 1.49
CGAACTAGGTCAGAACAGGATAGTGAAGGATGAT | 1.64 | 2.44 | 3.17 | 0.707 | 1.34 | 2.39 | 0.235 | 0.187
ACTTACTGGTCAACGAGGTTATAGCACGCGTATA | 1.88 | 1.72 | 1.94 | 1.16 | 1.85 | 2.26 | 1.22 | 1.71
ATATGTAGGTTAGCTGGGGTCACTCAGACTAGGC | 4.11 | 4.29 | 3.51 | 1.52 | 5.23 | 5.18 | 3.2 | 2.95
CCGACTGGTGCATAAGGTTACCATAAGCCAGCCC | 1.25 | 0.548 | 0.37 | 0.0565 | 0.963 | 1.99 | 1.58 | 0.347
CGTCAAAGTCCAACTAAGGTAACGTAAAGCACGC | 1.43 | 0.748 | 1.4 | 1.14 | 0.261 | 3.44 | 1.91 | 0.579
ATCGAAAGGTCGAGGTGACTATAGAGAAAGGGAA | 2.73 | 4.4 | 4.53 | 1.37 | 4.45 | 2.9 | 0.607 | 0.269
CCTAGTTGGTAAAGGTCACACACGCTATAGGTAC | 5.1 | 6.22 | 6.12 | 2.1 | 6.73 | 4.12 | 2.03 | 3.54
TGAAAGAGGTTATAAGATCAGGGAACGTTGCAAA | 0.261 | 2.01 | 1.15 | 0.022 | 2.37 | 0.935 | -0.921 | -0.105
TCTGGTAGATCAATAGAGGTTAAGAAAGTGCGCT | 1.43 | 0.787 | 0.391 | 0.698 | 1.48 | 2.22 | -0.138 | 0.435
GCTATTAGTTGAAAGGTCAACCGAATGATTCTCG | 5.01 | 6.07 | 5.57 | 1.88 | 7.11 | 3.83 | 1.41 | 2.06
AGAATTAGGTTAAGATCAGGGAAACAGAATACAT | 0.701 | 1.04 | 1.09 | -0.0806 | 0.853 | 1.35 | 0.656 | 0.432
CCGCGGAGGACAACAGGAGGTCAGAGCTGCCAGA | 3.47 | 3.63 | 3.65 | 0.503 | 1.98 | 2.83 | 1.18 | 1.55
CCGAGTAGGTTATCGGGCATTCAGGCAACGGTGA | 0.614 | 0.431 | 0.479 | -0.164 | 0.45 | 0.172 | -0.196 | -0.435
GCTGCTAGGTCAACTGATGGTCTGCTAAAGCTCG | 3.12 | 4.34 | 4.87 | 1.78 | 2.91 | 2.83 | 1.02 | -0.264
CTCGGAAGGTCGTGCTCAGGTGAGTATACCAAAC | 1.95 | 3.34 | 2.31 | 1.18 | 2.37 | 3.59 | 1.15 | 0.743

Sequence | PBM binding z-score [1] | PBM binding z-score [2] | PBM binding z-score [3] | PBM binding z-score [4] | PBM binding z-score [5] | PBM binding z-score [6] | PBM binding z-score [7] | PBM binding z-score [8]
ACAGACAGGTAATGAAGGTAACTCAGGCTATCAT | 0.185 | 0.351 | 0.385 | -0.156 | 0.59 | 1.14 | 0.263 | -0.0776
ATATATAGGTTACATCCGGGTCATTCAGGCTATG | 3.34 | 4.2 | 2.64 | 1.57 | 3.51 | 4.03 | 2.74 | 3.65
AGATTGAGGTTATTAAGATCAGGGAATTGCGGTC | 1.06 | 1.07 | 0.837 | 1.55 | 1.44 | 2.37 | 0.869 | 1.49
CGTACAAGGTCAAGGTCAGTGAAAGAGACTCGAA | 5.35 | 6.85 | 7.48 | 3.82 | 6.83 | 4.45 | 3.84 | 3.49
TCATATAGGTAAAAGCTGAAAGTCGGTGTGGTAA | -0.59 | -0.0558 | -0.318 | 1.45 | 0.496 | -0.258 | -0.715 | -0.102
CCGCCTAGGTCAGGGCCAGTATAGGAGGAACGTT | 2.62 | 2.86 | 3.33 | -0.193 | 1.74 | 2.2 | 0.59 | -0.22
CCTACTGGGCCAGCAGGTCATTGATATCAACGTT | 2.26 | 2.03 | 1.62 | -0.531 | 1.6 | 1.86 | 0.347 | 0.812
TTACCAAGGTGAGCGGAGGTCGTTGATCCAACTC | 1.72 | 1.31 | 1.18 | -0.227 | 1.44 | 3.73 | 0.656 | 0.886
CCTAGCAGGCCAGGGTGACTCAAGCATTTCGCTT | 0.018 | -0.0591 | -0.113 | -0.702 | -0.00102 | 0.244 | -0.395 | -0.814
TCGAGTAGGTTACCAATCGGGCATTCAGCTTTCT | 0.187 | 1.32 | 0.199 | -0.0305 | 0.304 | -0.223 | -1.47 | -1.01
CGAACTAGGTCCAGGACAGTGAATCTCCGCACGC | -0.206 | -0.326 | -0.183 | 0.703 | -0.387 | 0.749 | 0.778 | 0.133
CCTGCTAGGTCAATGCTCAGCTAAAGCAGCTCGC | 2.37 | 3.14 | 4.3 | 1.92 | 1.47 | 1.97 | 0.173 | -0.26
CTACCAAGGTGATCAAGGTCGTTGATTACTATTC | 1.47 | 0.906 | 0.808 | 1.42 | 1.11 | 2.71 | 1.55 | 2.33
CGTCAATGTTCAACTAAGGTAACGTAAAGCACGC | 0.643 | 0.459 | 0.531 | 0.651 | 0.456 | 3.46 | 2.04 | 0.309
AATACATGGTCATCGTAGGCCAGAGTACGCACAG | 0.899 | 0.696 | 1.26 | -0.177 | 0.994 | 1.25 | -0.339 | 0.322
CCTTACGGGTCACTGCAGGTTATAGCATCGGAGT | 3.23 | 4.87 | 4.67 | 1.59 | 5.03 | 4.41 | 0.184 | 1.17
TCTTGTGGATCAACAGGAGGTTAAGAAAGATCGA | 0.619 | 1.18 | 0.266 | 0.248 | 0.985 | 1.01 | -0.626 | 0.119
TCGAGTAGGGTAGTCGGGGCATTCAGCCAACATA | 0.403 | -0.271 | -0.538 | 0.261 | -0.197 | 0.368 | 0.185 | 0.229
ATATGTAGGTTCAGGGTCATTCAGGTTGGTTCGC | 3.58 | 4.1 | 3.01 | 3.37 | 5.25 | 3.92 | 3.36 | 6.06
